A number with no mark means an inactive call. Activity calls are given as the source filed them. The call rests on the fitted dose curve; in most records, active means well fitted curve in the direction sought with a large enough effect in the repeat runs; inconclusive means weak or mixed curves; inactive means flat fitted curve, though single readings scatter.
On the % scale 0 is the no-effect control and ±100 the full control effect.

This test can be described thus: qHTS assay to test for compound auto fluorescence at 535 nm (green) in HepG2 cell free culture (AID 720686). To be noted: Cell-free medium, green autofluorescence 485/535 nm; series mostly up to 91.3 µM. The source says:
U.S. Tox21 Program National Center for Advancing Translational Sciences [NCATS] NIH Chemical Genomics Center [NCGC] U.S. Environmental Protection Agency [EPA] National Institutes of Environmental Health Sciences [NIEHS] National Toxicology Program [NTP] U.S. Food and Drug Administration [FDA] Tox21 Assay Overview: Compound auto fluorescence often interferes with screening of the compound library against various biological targets and signaling pathways. Some of these compounds may have fluorophoric properties. Such properties may interfere with the assay outputs resulting in false positives and/or negatives. To decrease such complications and ensure the compound activities are relevant in terms of biological response, the Tox21 10K compound library was screened for auto fluorescence. From the fluorophores used as reporter signals in our screening assays, the auto fluorescence equivalencies of compounds against three fluorophores have been evaluated: Triamterene, Fluorescein and Rose Bengal sodium for blue, green and red fluorescence, respectively. The fluorescence intensities were measured using Excitation/Emission wavelengths at 405/460nm, 485/535nm and 540/590nm for blue, green and red labels, respectively. This assay includes the green fluorescence data.
Tox21 Assay Protocol Summary: 5 uL of culture medium (MEM containing 10% FBS) per well was dispensed into black wall/clear bottom 1536-well plates using a Multidrop Combi Dispenser (ThermoFisher Scientific, Waltham, MA). After 23 nL compound or DMSO vehicle was transferred into assay plate by a pintool work station (Kalypsys, San Diego, CA), fluorescence intensities in the assay plates were measured by an Envision (PerkinElmer, Shelton, CT) plate reader using three labels for measuring blue, green and red fluorescence at […] 460, 535 and 590nm respectively.
(Quantitative high-throughput screening tests each substance at several concentrations.)
`OC/C=C/c1ccccc1`: the outcome was inactive. Still for that read-out and setting: with `CCC(=O)c1cccc(Cl)c1` the entry was “inactive”; with `Nc1cc(C(Cl)=C(Cl)Cl)c(S(N)(=O)=O)cc1S(N)(=O)=O`, “inactive”. In the case of `CCCOCC(C)OCC(C)O` (stereo not given), the call was inactive. As for `CNc1ncnc2nc[nH]c12`, the molecule was called inactive. For `NC(CS)C(=O)O` (stereo not given), the molecule was classed as inactive.

With `N#CC1(O)CCCCC1`, the result was inactive. As for `C=CCn1c(=O)n([C@@H]2O[C@H](CO)[C@@H](O)[C@H]2O)c2nc(N)[nH]c(=O)c21`, the result was inactive.

On to `CC(C)(C)N(CCO)CCO`, for which the call was inactive. Take `CO[Si](OC)(OC)OC`: the outcome was inactive. For the molecule `CC(C)c1ccc2oc3nc(N)c(C(=O)O)cc3c(=O)c2c1`, the outcome was inactive. Turning to `CCCC(C)C(=O)O` (stereo not given), the molecule was called inactive. In the case of `Nc1cc(N)cc(C(=O)O)c1`, the outcome was inactive.

`CCOC(=O)Cn1c(=O)sc2cccc(Cl)c21`: the molecule was called inactive. `CCN1CCN(c2cc3c(cc2F)c(=O)c(C(=O)O)cn3C2CC2)CC1`: the outcome was inactive. In the case of `OC1OC[C@@H](O)[C@H](O)[C@H]1O` (stereo not given in full), the molecule was classed as inactive.

On to `CC1(C)SC(C)(C)SC(C)(C)S1`, for which the outcome was inactive.

Take `CN(C)CCn1nnnc1SCC1=C(C(=O)O)N2C(=O)[C@@H](NC(=O)Cc3csc(N)n3)[C@H]2SC1`: the fluorescence, % of fluorescein control was 0.0098% [at 18.6 µM]. Consider `CCCCOCC(C)OCC(C)O` (stereo not given), for which the molecule was classed as inactive. Same read-out and setting: next, `O=C1OC(=O)c2cc([N+](=O)[O-])ccc21`: “inactive”; `COC(=O)c1ccc(C(=O)OC)c(C(=O)OC)c1`: “inactive”; `CC(C)COC(=O)C(C)C`: “inactive”.

As to `CCC(C)OC(=O)N1CCCCC1CCO` (stereo not given), the call was inactive. Still for that read-out and setting: with `COc1ccc(COC=O)cc1` the entry was “inactive”; with `C1COCCO1`, “inactive”; with `CCC(=O)/C=C/c1ccc(OC)cc1`, “inactive”.

In the case of `C#CC(O)CCCCC` (stereo not given), the molecule was called inactive.

For the molecule `C=C(C)C(=O)NCCC[N+](C)(C)C`, the call was inactive. For the molecule `Cc1onc(-c2ccccc2)c1-c1ccc(S(N)(=O)=O)cc1`, the result was inactive. On to `COc1nc(C)nc(N)n1`, for which the molecule was called inactive. In the case of `Fc1ccccc1-c1ccccc1`, the result was inactive.

As for `N[C@@H](CS)C(=O)O`, the result was inactive. As for `C=C(C)C(=O)OCCCCCCCCCCCCCCCCCC`, the fluorescence, % of fluorescein control is -0.0135% [at 18.6 µM]. As for `COC(=O)CCCC(=O)O`, the outcome was inactive.

As for `CC(C)(C)OC(=O)N1C[C@@H](F)C[C@H]1C(=O)O`, the result was inactive.

With `C[N+](C)(C)CC[N+]1(C)Cc2c(Cl)c(Cl)c(Cl)c(Cl)c2C1`, the result was inactive. For `Nc1nc(F)nc2c1ncn2[C@@H]1O[C@H](CO)[C@@H](O)[C@@H]1O`, the call was inactive. Same read-out and setting: with `CCCCCCCCCCCl` the entry was “inactive”. The same measure, in the same setting: with `CC(=O)CCc1ccc(O)cc1` the entry was “inactive”; with `CCCc1ccccc1O`, “inactive”.

Values taken from PubChem BioAssay (Tox21).
